Compound activity as filed in PubChem.
Only some compounds are listed: those with a hit (about 3.4% of all), similar ones and a draw of the others.
LMP1 NFkB inh: reduces LMP1-driven NF-kappaB luciferase signal | LMP1-induced NF-kappaB luciferase reporter cells, luminescence | inhibition, % at 12.5 µM | hit rate 0.69% among 350,000 | AID 504558; in the data active = inhibition above about 41%;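 also: 0% = neutral control wells and 100% = reference inhibitor control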
TROY NFkB inh: TROY signaling inhibition; hit rate 0.98% among 360,000; inhibition, % at 10 µM; Q293 LMP1-TROYcd NF-kB luciferase reporter, 4 h;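 active = compounds whose plate-normalised and pattern-corrected inhibition of the luciferase reporter signal at the single screening dose is 50% or more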
TRPM1 prom inh: MITF TRPM1 promoter inhibition in SK-MEL-5 cells; SK-MEL-5 TRPM1 promoter luciferase, 24 h; inhibition, % at 12.5 µM; hit rate 0.83% among 330,000; AID 488899;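 active = mean inhibition across replicates of 60% or more, whatever share of single replicates reaches that level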
Shn3 3UTR inh: Schnurri-3 reporter inhibition in Clone20 osteoblasts; inhibition, % at 12.5 µM; Clone20 osteoblast Shn3 3'UTR firefly luciferase, 24 h; AID 588674; hit rate 0.52% among 360,000;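 active = mean inhibition of at least 75% with every replicate also reaching 75%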;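 also: 0% = median of neutral control wells and 100% = pilot-screen positive control compound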
HIF-2a inh: inhibitors of HIF-2a; AID 624352; inhibition, % at 18.8 µM; hit rate 0.72% among 360,000; 786-0 RCC cells HIF-2a reporter, luciferase luminescence, overnight;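 active = inhibition of the luminescence signal of 40% or more relative to plate controls, in a single-dose primary screen at 18.75 µM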
TWEAK Fn14 block: TWEAK-Fn14 signaling inhibition; AID 1159606; TWEAK-stimulated Fn14 reporter cells, luciferase luminescence, 8 h; hit rate 2% among 360,000; inhibition, % at 10 µM; in the data active = inhibition above about 50%
* = called active by the depositor; x = no result given.

SMILES	LMP1 NFkB inh	TROY NFkB inh	TRPM1 prom inh	Shn3 3UTR inh	HIF-2a inh	TWEAK Fn14 block
O=C(Nc1nnc(-c2ccccc2)s1)c1cc(S(=O)(=O)N2CCOCC2)c(Cl)cc1Cl	-1	61*	-2	-1	-8	-55
Cc1ccc(SSc2cc(C)ccc2N)c(N)c1	-46	43	-34	-108	-179	58*
COc1ccc(-c2cn[nH]c2-c2ccc(OCc3ccc([N+](=O)[O-])cc3)cc2O)cc1	25	38	-21	66	-1	78*
CN(C)CC1CCC/C(=C/c2ccc(Cl)cc2)C1=O (centres undefined)	1	-15	81*	6	1	3
O=C1C(=O)N(CCN2CCOCC2)C(c2ccccn2)/C1=C(/O)c1ccccc1 (centres undefined)	4	1	4	6	2	63*
COc1ccc(C(=O)Nc2ccc3oc(Cc4ccc(Cl)cc4)nc3c2)cc1OC	8	19	10	24	-39	52*
COc1ccc(-c2ccc(C(=O)NCc3ccncc3)c3occc23)c(C)c1	x	6	x	56	-97	45
CCOC(=O)[C@]12CCCC=C1N(Cc1ccccc1)C(=O)[C@H](CC(=O)NCc1cccc(C(F)(F)F)c1)C2	x	x	x	x	2	x
COc1ccccc1N1C(=O)N(C(C)=O)C2C1Nc1ccccc1N2C (centres undefined)	-19	-25	69*	-50	2	-17
Nc1c(S(=O)(=O)c2ccccc2)c2nc3ccccc3nc2n1CCN1CCOCC1	-7	0	-10	19	17	10
CCOc1cc(CNCc2ccccc2)ccc1OCc1ccc(Cl)cc1	15	14	15	92*	-1	-8
Cc1ccc(C(=O)Nc2ccc3c(c2)OCCO3)c(Cl)c1	47*	43	34	9	36	90*
COc1ccc(CCNc2ncnc3[nH]ncc23)cc1OC	2	7	10	67	1	26
Cn1nccc1C(=O)N/N=C/c1c(O)ccc2ccccc12	76*	-17	72*	94*	-75	-38
CC(C)C1C(=O)N(Cc2cn(CCC3OCCO3)nn2)CCS(=O)(=O)N1Cc1ccc(-c2ccc(Cl)c(Cl)c2)cc1 (centres undefined)	-23	18	x	89*	-33	25
COc1ccc2c(c1)C(c1ccc(C)o1)=NNC(c1ccccc1)=N2	43*	-12	2	1	-19	-16
COc1ccc2nc(NC(=O)CSc3nc4ccccc4o3)sc2c1	-8	68*	-32	-14	-84	35
Cc1ccc(C(=O)Nc2cccc(C(F)(F)F)c2)cc1Nc1cnccn1	16	-26	5	12	1	-33
COc1ccc(-c2nnc(SCC(=O)/C(C#N)=C(\C)N)o2)cc1	-2	31	-29	-16	-97	65*
O=C(Nc1cccc(-c2nc3ccccc3[nH]2)c1)c1cccc(NC(=O)c2ccco2)c1	-1	-19	87*	42	-51	25
COc1cccc(-n2nc(C(N)=O)c(O)cc2=O)c1	10	12	5	-11	10	8
CCN(CC)c1ccc2cc(C(=O)Nc3ccccn3)c(=O)oc2c1	7	53*	-11	17	-117	87*
COc1ccc2c(-c3ccc(S(N)(=O)=O)cc3)c(-c3ccc(S(C)(=O)=O)cc3)sc2c1	-15	29	17	15	-51	28
O=C(NC1CCCCC1)C1c2ccccc2OCC(=O)N1CC(F)(F)F (centres undefined)	x	11	x	x	7	-6
Cn1c2ccccc2c2cc(/C=N/NC(=O)c3ccc(N)cc3)ccc21	7	-14	-16	15	-20	-12
SMILES	LMP1 NFkB inh	TROY NFkB inh	TRPM1 prom inh	Shn3 3UTR inh	HIF-2a inh	TWEAK Fn14 block
O=S1(=O)CCN(c2ccccc2CC(c2c[nH]c3ccccc23)c2c[nH]c3ccccc23)CC1	-12	28	11	14	-12	63*
C=CCN(CC=C)C(=O)C1c2ccccc2Oc2ccccc21	-10	-6	x	1	5	25
O=C(COC(=O)c1ccccc1NS(=O)(=O)c1cccs1)NCC12CC3CC(CC(C3)C1)C2	-11	61*	5	13	8	30
CCN(CC)c1ccc(/C=C(\C#N)c2ccccn2)cc1	-89	71*	-25	35	-59	77*
Cc1ccc(C)c(S(=O)(=O)Nc2ccc(-n3cnnn3)cc2)c1	6	5	-14	83*	14	-5
CCOCCOC(=O)C1=C(C)N(C)C(=O)NC1c1ccccc1Cl (centres undefined)	3	x	0	2	5	53*
CC(C)n1ncc2c(C(=O)Nc3cccc(S(=O)(=O)N(C)C)c3)cc(C3CC3)nc21	-2	-8	-3	5	-5	1
COc1ccccc1OCC(=O)c1[nH]c(C)c(C(C)=O)c1C	14	13	13	85*	-5	17
Cc1ccc(C)c(S(=O)(=O)Nc2ccccc2C(=O)Nc2cc(C)on2)c1	1	32	0	7	21	28
Cc1ccc(S(=O)(=O)Nc2ccc(O)c3cccnc23)cc1	8	17	22	27	84*	22
Cc1ccc(Nc2nc(CSc3nnc(-c4ccncc4)n3C)cs2)cc1	17	41	-57	-53	-108	53*
Cc1ccc(NC(=O)C2CCN(S(=O)(=O)c3ccc4c(c3)NC(=O)C(C)S4)CC2)c(C)c1 (centres undefined)	9	-11	9	43	-9	-2
Cc1ccc(C)c(N2CCN(S(=O)(=O)c3ccc4c(c3)CCN4C(=O)CCC(=O)O)CC2)c1	86*	0	6	3	8	-10
Cc1cc(Br)cn2c(Cc3cccc(Cl)c3)c(-c3ccco3)nc12	x	3	x	x	-94	68*
CC(=O)Nc1ccc(S(=O)(=O)NCCC(=O)OCc2nnc(-c3ccccc3)o2)cc1	-9	17	-15	-4	-14	-4
Cc1cc2c(=O)n(C)c(SCC(=O)Nc3ccc(F)cc3)nc2s1	4	0	6	-3	8	8
CN(C)C(=S)c1ccc(N(C)C)cc1	3	8	10	-22	-8	-14
Cc1nn(-c2ccccc2)c(C)c1NC(=O)COC(=O)c1ccccc1OC(F)F	1	51*	-1	-14	5	2
COc1ccccc1C1/C(=C(/O)c2cnn(-c3ccccc3)c2C)C(=O)C(=O)N1CCN(C)C (centres undefined)	-2	6	-23	-1	6	21
COc1ccc(C(=S)N2CCCC2)cc1	2	3	4	-9	6	9
COC(=O)c1nnn(CC(=O)NC(=O)Nc2cccc(Cl)c2C)c1C(=O)OC	-2	-20	5	x	8	-10
O=C(Nc1nc2ccccc2[nH]1)c1cccc([N+](=O)[O-])c1	-35	-58	-26	-71	-235	2
CC(=O)N(C)c1ccc(N=Nc2ccc3ncccc3c2)cc1	3	13	-12	-51	-79	62*
COc1ccc(N=Cc2c(O)c3ccccc3oc2=O)cc1	-6	27	8	-10	-122	5
